Unmarked numbers belong to inactive results. Results filed as inconclusive are left out. Entries that show only a call come without a potency. Activity calls are given as the source filed them. Calls follow the shape of the full dose curve.
Experiments:
[1] = target: Acetylcholinesterase (Homo sapiens) (UniProt P22303); assay: Acetylcholinesterase (AChE) small molecule antagonists: colormetric cell-based qHTS assay (AID 1347395); settings: SH-SY5Y cells AChE activity, colorimetric (Ellman); series mostly up to 115 µM; also: nearly all actives have a fitted effect of over 30% in size; also: potency is read from the fitted curve at half-maximal effect
Acetylcholinesterase (Homo sapiens), sequence (P22303 whole entry, looked up): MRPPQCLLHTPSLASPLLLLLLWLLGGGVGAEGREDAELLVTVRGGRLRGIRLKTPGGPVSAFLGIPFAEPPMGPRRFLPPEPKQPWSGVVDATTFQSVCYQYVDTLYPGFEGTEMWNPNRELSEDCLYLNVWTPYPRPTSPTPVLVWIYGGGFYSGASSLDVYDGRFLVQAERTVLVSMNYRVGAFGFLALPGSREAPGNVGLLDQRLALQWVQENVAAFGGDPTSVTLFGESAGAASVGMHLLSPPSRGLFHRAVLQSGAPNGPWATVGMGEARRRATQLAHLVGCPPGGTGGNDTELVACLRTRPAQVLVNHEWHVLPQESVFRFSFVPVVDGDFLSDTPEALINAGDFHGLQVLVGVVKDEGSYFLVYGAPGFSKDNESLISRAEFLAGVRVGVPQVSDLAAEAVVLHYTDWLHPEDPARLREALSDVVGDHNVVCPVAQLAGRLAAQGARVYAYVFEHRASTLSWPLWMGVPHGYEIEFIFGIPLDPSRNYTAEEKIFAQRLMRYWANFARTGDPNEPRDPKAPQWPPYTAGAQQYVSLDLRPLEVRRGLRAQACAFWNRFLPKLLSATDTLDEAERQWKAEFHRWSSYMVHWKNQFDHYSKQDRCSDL
Summary of the method: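 Homogeneous whole-cell format. SH-SY5Y cells seeded overnight, dosed with compound (30 min, 37 C, 5% CO2), then given DTNB/acetylthiocholine cocktail for 90 min at 37 C; colorimetric signal.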

[2] = target: Acetylcholinesterase (Homo sapiens) (UniProt P22303); assay: Acetylcholinesterase (AChE) small molecule antagonists: enzyme-based qHTS assay (AID 1347397); settings: Potency: AChE enzyme activity inhibition; outcome: AChE enzyme activity inhibition; series mostly up to 115 µM; also: nearly all actives have a fitted effect of over 55% in size
Summary of the method: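 Colorimetric DTNB read-out of thiocholine released from acetylthiocholine by recombinant human AChE (50 mU/mL as dispensed). Compounds were preincubated 30 min at RT before substrate/DTNB addition, with a 10 min RT reaction.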

[3] = target: Acetylcholinesterase (Homo sapiens) (UniProt P22303); assay: Acetylcholinesterase (AChE) small molecule antagonists: fluorescence cell-based qHTS assay (AID 1347398); settings: SH-SY5Y cells; Potency: AChE activity; outcome: AChE activity; series mostly up to 115 µM; also: nearly all actives have a fitted effect of over 50% in size
Summary of the method: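 SH-SY5Y, 2,000 cells/well, attached overnight; cmpd 30 min 37 C; acetylthiocholine/Thiolite Green cocktail 40 min RT; fluorescence Ex/Em 490/520 nm.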

[4] = target: Acetylcholinesterase (Homo sapiens) (UniProt P22303); assay: Acetylcholinesterase (AChE) small molecule antagonists: enzyme-based qHTS assay with human liver microsomes (AID 1347399); settings: Potency: qHTS inhibition; outcome: qHTS inhibition; series mostly up to 115 µM; also: nearly all actives have a fitted effect of over 60% in size
Summary of the method: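 Recombinant human AChE (50 mU/mL in the enzyme mix) and human liver microsomes (0.25 mg/mL final) were preincubated with compound and NADPH (0.25 mg/mL final) for 30 min at 37 C. Acetylthiocholine/DTNB was then added; thiocholine was read colorimetrically after 10 min at room temperature.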

## O=Cc1ccc(Cl)c([N+](=O)[O-])c1
[1]
  Potency: 39.9 µM (active)
[2]
  Potency: inactive
[3]
  Potency: inactive
[4]
  Potency: inactive

## CC1=CCC(C(C)C)=CC1
[1]
  Potency: inactive
[2]
  Potency: inactive
[3]
  Potency: inactive
[4]
  Potency: inactive

## Cc1ccc(O)c(C(=O)c2ccccc2)c1
[1]
  Potency: inactive
[2]
  Potency: inactive
[3]
  Potency: inactive
[4]
  Potency: inactive

## CCN1CCCC(OC(=O)C(c2ccccc2)c2ccccc2)C1 (centres undefined)
[1]
  Potency: inactive
[2]
  Potency: inactive
[3]
  Potency: inactive
[4]
  Potency: inactive

## COCCOCCOCCOCCO
[1]
  Potency: inactive
[2]
  Potency: inactive
[3]
  Potency: inactive
[4]
  Potency: inactive

## O=S(=O)(O)c1cc(O)c(O)c(S(=O)(=O)O)c1
[1]
  Potency: inactive
[2]
  Potency: inactive
[3]
  Potency: inactive
[4]
  Potency: inactive

## CCC(C)CO (centres undefined)
[1]
  Potency: inactive
[2]
  Potency: inactive
[3]
  Potency: inactive
[4]
  Potency: inactive

## O=c1[nH]c(=O)c2[nH]c(=O)[nH]c2[nH]1
[1]
  activity, negative = inhibition: 0.0138% [at 10.5 µM]
[2]
  activity change, negative = inhibition: 2.79% [at 10.5 µM]
[3]
  activity change, negative = inhibition: 6.44% [at 10.5 µM]
[4]
  activity change, negative = inhibition: 21.5% [at 10.5 µM]

## CC(C)OC(=O)OCOP(=O)(CO[C@H](C)Cn1cnc2c(N)ncnc21)OCOC(=O)OC(C)C
[1]
  Potency: inactive
[2]
  Potency: inactive
[3]
  Potency: inactive
[4]
  Potency: inactive

## C=C[Si]1(C)O[Si](C)(C=C)O[Si](C)(C=C)O[Si](C)(C=C)O1 (centres undefined)
[1]
  Potency: inactive
[2]
  Potency: inactive
[3]
  Potency: inactive
[4]
  Potency: inactive

## CN(C)CCN1CCOCC1
[1]
  Potency: inactive
[2]
  Potency: inactive
[3]
  Potency: inactive
[4]
  Potency: inactive

## CCCCOC(=O)CCCCCCCCC(=O)OCCCC
[1]
  Potency: inactive
[2]
  Potency: inactive
[3]
  Potency: inactive
[4]
  Potency: inactive

## NS(=O)(=O)c1cc2c(cc1Cl)CN(C1CCCCC1)C2=O
[1]
  Potency: inactive
[2]
  Potency: inactive
[3]
  Potency: inactive
[4]
  Potency: inactive

## Nc1ccn([C@H]2CS[C@@H](CO)O2)c(=O)n1
[1]
  Potency: inactive
[2]
  Potency: inactive
[3]
  Potency: inactive
[4]
  Potency: inactive

## CC(C)c1ccccc1C(C)C
[1]
  Potency: inactive
[2]
  Potency: inactive
[3]
  Potency: inactive
[4]
  Potency: inactive

## Cc1cc(C)c(O)c(C)c1
[1]
  Potency: inactive
[2]
  Potency: inactive
[3]
  Potency: inactive
[4]
  Potency: inactive

## Cc1cccc(N(C)C(=S)Oc2ccc3ccccc3c2)c1
[1]
  Potency: inactive
[2]
  Potency: inactive
[3]
  Potency: inactive
[4]
  Potency: inactive

## CC(C(=O)O)c1ccc2c(c1)CC(=O)c1ccccc1S2 (centres undefined)
[1]
  Potency: inactive
[2]
  Potency: inactive
[3]
  Potency: inactive
[4]
  Potency: inactive

## CCCCCCCCCCCCCO
[1]
  Potency: inactive
[2]
  Potency: inactive
[3]
  Potency: inactive
[4]
  Potency: inactive

## CCc1cccc(CC)c1
[1]
  Potency: inactive
[2]
  Potency: inactive
[3]
  Potency: inactive
[4]
  Potency: inactive

## c1ccc2c(c1)CCC2
[1]
  Potency: inactive
[2]
  Potency: inactive
[3]
  Potency: inactive
[4]
  Potency: inactive

## Oc1ccc(C2(c3ccc(O)c(C4CCCCC4)c3)CCCCC2)cc1C1CCCCC1
[1]
  Potency: inactive
[2]
  Potency: inactive
[3]
  Potency: inactive
[4]
  Potency: inactive

## CC(C)C(=O)c1c(C(C)C)nn2ccccc12
[1]
  Potency: inactive
[2]
  Potency: inactive
[3]
  Potency: inactive
[4]
  Potency: inactive

## CN(C)C(=O)Nc1ccc(Cl)c(Cl)c1
[1]
  Potency: inactive
[2]
  Potency: inactive
[3]
  Potency: inactive
[4]
  Potency: inactive

## IC(I)I
[1]
  Potency: inactive
[2]
  Potency: inactive
[3]
  Potency: inactive
[4]
  Potency: inactive

## C=C(C)C(=O)OCCCCCCCCCCCC
[1]
  Potency: inactive
[2]
  Potency: inactive
[3]
  Potency: inactive
[4]
  Potency: inactive

## O=C(O)CNC(=O)c1ccccc1
[1]
  Potency: inactive
[2]
  Potency: inactive
[3]
  Potency: inactive
[4]
  Potency: inactive

## C#C[C@]1(O)CC[C@H]2[C@@H]3CCc4cc(O)ccc4[C@H]3CC[C@@]21C
[1]
  Potency: inactive
[2]
  Potency: inactive
[3]
  Potency: inactive
[4]
  Potency: inactive

## CC(CCO)CC(C)(C)C (centres undefined)
[1]
  Potency: inactive
[2]
  Potency: inactive
[3]
  Potency: inactive
[4]
  Potency: inactive

## CCCCOCCOCCOCCO
[1]
  Potency: inactive
[2]
  Potency: inactive
[3]
  Potency: inactive
[4]
  Potency: inactive

## CC1=CC(=O)c2ccccc2C1=O
[1]
  Potency: inactive
[2]
  Potency: inactive
[3]
  Potency: inactive
[4]
  Potency: inactive

## CC(C)(C)C(=O)C1C(=O)c2ccccc2C1=O
[1]
  Potency: inactive
[2]
  Potency: inactive
[3]
  Potency: inactive
[4]
  Potency: inactive

## CN(C)Cc1cc(CN(C)C)c(O)c(CN(C)C)c1
[1]
  Potency: inactive
[2]
  Potency: inactive
[3]
  Potency: inactive
[4]
  Potency: inactive

## O=C(O)CCSCCC(=O)O
[1]
  Potency: inactive
[2]
  Potency: inactive
[3]
  Potency: inactive
[4]
  Potency: inactive

## O=C1OC(=O)c2cc(-c3ccc4c(c3)C(=O)OC4=O)ccc21
[1]
  Potency: inactive
[2]
  Potency: inactive
[3]
  Potency: inactive
[4]
  Potency: inactive

## OC[C@@H](O)C(O)[C@@H](O)CO (some centres undefined)
[1]
  Potency: inactive
[2]
  Potency: inactive
[3]
  Potency: inactive
[4]
  Potency: inactive

## NC(N)=NS(=O)(=O)c1ccc(N)cc1
[1]
  Potency: inactive
[2]
  Potency: inactive
[3]
  Potency: inactive
[4]
  Potency: inactive

## CC(=O)CC(C)=O
[1]
  Potency: inactive
[2]
  Potency: inactive
[3]
  Potency: inactive
[4]
  Potency: inactive

## CCCCCCCCCCCC(=O)N(C)CC(=O)O
[1]
  Potency: inactive
[2]
  Potency: inactive
[3]
  Potency: inactive
[4]
  Potency: inactive

## CC(=O)Oc1ccc(C2(c3ccc(OC(C)=O)cc3)C(=O)Nc3ccccc32)cc1
[1]
  Potency: inactive
[2]
  Potency: inactive
[3]
  Potency: inactive
[4]
  Potency: inactive

## CC(=O)N[C@@H](Cc1ccc(O)cc1)C(=O)O
[1]
  Potency: inactive
[2]
  Potency: inactive
[3]
  Potency: inactive
[4]
  Potency: inactive

## FC(F)(F)C(Cl)Br (centres undefined)
[1]
  Potency: inactive
[2]
  Potency: inactive
[3]
  Potency: inactive
[4]
  Potency: inactive

## CC(=O)OCCC(C)C
[1]
  Potency: inactive
[2]
  Potency: inactive
[3]
  Potency: inactive
[4]
  Potency: inactive

## O=C(Nc1ccc(C(=O)O)c(O)c1)c1ccccc1
[1]
  Potency: inactive
[2]
  Potency: inactive
[3]
  Potency: inactive
[4]
  Potency: inactive

## Nc1ncnc2nc[nH]c12
[1]
  Potency: inactive
[2]
  Potency: inactive
[3]
  Potency: inactive
[4]
  Potency: inactive

## Cc1ccc(C(C)(C)C)cc1
[1]
  Potency: inactive
[2]
  Potency: inactive
[3]
  Potency: inactive
[4]
  Potency: inactive
